Screens deposited in PubChem BioAssay by National Center for Advancing Translational Sciences (NCATS).
MCF10A rereplic: DNA re-replication induction in MCF 10a cells. Potency, µM (titrated, usually from 46.1 µM), without a hit: at the top dose activity, positive = re-replication, most hits filed as activators. hit rate 2.9% among 350,000. MCF 10A DNA re-replication, Hoechst nuclear intensity, 48 h. AID 624296; also: potency is read from the fitted curve at half-maximal effect; % of control where 0% means no effect; nearly all actives have a fitted effect of over 50% in size
DT40 TDP1 no CPT: qHTS for Inhibitors of human tyrosyl-DNA phosphodiesterase 1 (TDP1): qHTS in cells in absence of CPT. DT40 Tdp1-/- hTDP1 cells, no CPT, ATP luminescence, 48 h. Potency, µM (series often up to 46.2 µM), for the others: top-dose activity change, negative = growth inhibition, actives largely listed as inhibitors. hit rate 15% among 420,000. AID 686978, 2013; also: potency is read from the fitted curve at half-maximal effect; % is scaled to controls: 0 for no effect and ±100 for the full control effect; nearly all actives have a fitted effect of over 55% in size
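DT40 Tdp1-/-;hTDP1 cells, no CPT (DMSO vehicle only), 400 cells/well; compounds pin-transferred; ≥48 hr, 37 °C; CellTiter-Glo 30 min RT dark, luminescence read.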
SW480 rereplic: induces DNA re-replication in SW480 colon adenocarcinoma cells; SW480 DNA re-replication, Hoechst DNA content imaging, 48 h; Potency, µM (highest dose often 46.1 µM), inactives show top-dose re-replication activation, most hits filed as activators; hit rate 1.8% among 340,000; AID 624297; also: potency is read from the fitted curve at half-maximal effect; % of control where 0% means no effect; nearly all actives have a fitted effect of over 55% in size
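Quantitative HTS format with DMSO vehicle controls; 48 hr drug incubation at 37 C, then 40 min Hoechst staining and scanning imager measurement at 405 nm excitation.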
DT40 TDP1 CPT: growth inhibition of DT40 Tdp1-/-;hTDP1 cells with camptothecin (screen for TDP1 inhibitors); Potency, µM (doses to about 46.2 µM), without a hit: at the top dose activity change, negative = growth inhibition, hits mostly inhibitors; chicken DT40 Tdp1-/-;hTDP1 cells + 20 nM CPT, ATP luminescence, 48 h; AID 686979; hit rate 12% among 420,000; also: potency is read from the fitted curve at half-maximal effect; % is scaled to controls: 0 for no effect and ±100 for the full control effect; nearly all actives have a fitted effect of over 55% in size
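Cell growth measured by CellTiter-Glo luminescence after a minimum 48 h, 37 C compound exposure with 20 nM CPT in Tdp1-knockout DT40 cells stably expressing hTDP1, seeded 400/well; qHTS titration format.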
Chronic BCR inh: blocks chronic active B-cell receptor signaling | Potency, µM (doses to about 46.1 µM), for the others: top-dose activity change, negative = inhibition, usual class: inhibitors | hit rate 0.05% among 340,000 | AID 493014 | ABC-DLBCL IkBa-CBG/CBR reporter, luminescence ratio, 4 h; active = well fitted inhibition curve with a large enough effect in the signal ratio, with a control signal flat, not every such curve was filed as active; inconclusive = small, poorly fitted or top-dose-only effect, or effect the other way, or a change in a side signal; the % refers to the signal ratio;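 also: potency is read from the fitted curve at half-maximal effect; plate controls were basal doxycycline-induced cells for no effect and cells given 10 µM MG132 for full effect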
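Cell line TMD8 (human ABC DLBCL), stably expressing tet-inducible CBG68-IkBa fusion and CBR; IMDM/0.5% FBS; cpd up to 46 uM; dox induction, 4 h, 37C/5% CO2; dual luminescence; green/red ratio; MG132 control.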
IL-1B inflam inh: inhibitors of inflammasome signaling (IL-1 beta secretion); activity change, % at 57.5 µM; AID 743279; THP-1 LPS/ATP IL-1B secretion, AlphaLISA, 16 h; hits give low values; hit rate 4.7% among 360,000; in the data active = activity change below about -50%; inconclusive = mostly about -30% to -49%; also: % is scaled to controls: 0 for no effect and ±100 for the full control effect
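Secreted IL-1B measured by AlphaLISA bead assay after 16 h compound exposure of THP-1 cells; compounds (final up to 57.5 uM) added 1 h before LPS (250 ng/mL) and ATP (1.25 mM) stimulation; lower signal means less secretion.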
* = called active by the depositor; i = inactive; ? = inconclusive; . = no result shown; ! = not active in a repeat; [ ] = remark or other dose. Shown are actives, neighbours in structure and some others; about 19% of the full set was active somewhere. Unless noted, calls follow the shape of the dose curve; as a rule, active = well fitted curve in the direction sought with a large enough effect; inconclusive = small, poorly fitted or top-dose-only effect, or another doubt; inactive = no such curve, though single readings can be large; an effect the other way counts as inactive or inconclusive.

SMILES | MCF10A rereplic | DT40 TDP1 no CPT | SW480 rereplic | DT40 TDP1 CPT | Chronic BCR inh | IL-1B inflam inh
Cc1cc(NC(=O)COC(=O)CCS(=O)(=O)c2cc(Cl)ccc2Cl)no1 | 21µM* | ? | 3% | ? | 6% | -20
O=C(COC(=O)c1ccc(F)c([N+](=O)[O-])c1)NC(=O)NCc1ccccc1 | 21µM* | ? | ? | 21µM* | ? | -99*
CCOc1ccccc1C1NC(c2ccc3c(c2)OCO3)=CC(c2ccccc2O)N1 (stereo unspecified) | . | 14µM* | . | 11µM* | . | .
CC(=O)c1sc(N/N=C/c2cccc(O)c2)nc1C | 12% | 12µM* | -9% | 26µM* | ? | 43
Cc1ccc(CNC(=O)C(=O)NCC(c2cccs2)S(=O)(=O)c2ccccc2)cc1 (stereo unspecified) | . | 4% | . | -2% | -19% | .
Cc1ccc(S(=O)(=O)N2CCN(c3nc(-n4c(=O)[nH]c5ccccc54)nc4ccccc34)CC2)cc1 | . | 13µM* | . | 11µM* | . | .
CCNc1ncc2nc(C)c(=O)n(C[C@H]3CCCO3)c2n1 | . | -17% | . | ? | . | .
FC(F)(F)c1ccc(-c2cccc3c2C2CC3CCN2C(=S)NCCc2ccccc2)cc1 (stereo unspecified) | . | ? | . | ? | . | -8
O=C(C[N+]1(CCc2ccccc2)CCOCC1)c1cccc([N+](=O)[O-])c1 | . | -20% | . | -4% | . | .
CCOC(=O)c1c(NC(=O)C2CCCN(S(=O)(=O)c3ccccc3)C2)sc2c1CCCC2 (stereo unspecified) | ? | 9.2µM* | -5% | 8.2µM* | 0% | -2
COc1cc(CNc2ccc(N3CCCC3)cc2)ccc1OCc1ccccc1 | ? | 2.1µM* | ? | 1.6µM* | ? | -20
Nc1ccc(/C=C/c2nc3ccccc3s2)cc1 | . | 13µM* | . | 11µM* | . | .
CCN(CC)S(=O)(=O)c1ccc2c(c1)N(CC(=O)N(C)Cc1ccccc1)C(=O)CO2 | . | 26µM* | . | ? | . | .
COc1cccc(CN(C)C(=O)c2ccc(NC(=O)CC3SC(N4CCCCC4)=NC3=O)cc2)c1OC (stereo unspecified) | ? | -4% | -13% | -9% | . | -1
COc1ccc(OC)c(-c2cc(C(=O)N/N=C(\C)c3cccnc3)c3ccccc3n2)c1 | 4% | ? | 4% | 15µM* | -12% | ?
COC(=O)C(Cc1ccccc1)NC(=O)CC(C)CC(=O)Nc1ccc(C)cc1 (stereo unspecified) | 5% | 19% | -24% | -9% | 7% | 29
Cc1ccc(C2N(c3ccccc3)C(=O)N3CCCN23)cc1 (stereo unspecified) | 3% | -16% | 0.52µM* | ? | 4% | 3
O=c1oc(C2(O)CCCCC2)cc2ccc(-c3ccc4[nH]ccc4c3)cc12 | ? | ? | 23% | 12µM* | 5% | 21
CCn1c(=O)cc(SCC(=O)NCc2ccccc2OC)c2ccccc21 | . | 23µM* | . | ? | . | .
CCC1CN(C(=O)N2CCC(C(=O)NCc3ccco3)CC2)c2cc(C)ccc2O1 (stereo unspecified) | 0% | 18µM*! | -3% | ? | 0% | 0
CCN(CC)CCNC(=O)c1ccc(NC(=O)c2ccccc2-c2ccc(C(F)(F)F)cc2)cc1 | 21µM* | ? | ? | 18µM* | 1% | -67*
COc1cc(C2=NOC(C(=O)Nc3ccc(C(C)=O)cc3)C2)cc(OC)c1OC (stereo unspecified) | 2% | -5% | -4% | -21% | -3% | -5
O=[N+]([O-])c1cccc(CN2CCC(Cc3ccccc3)CC2)c1 | 3% | -56% | 1% | 23µM* | 1% | -2
COC(=O)[C@H](C)NS(=O)(=O)C1CC1 | . | -20% | . | -4% | . | .
CCn1c2ccccc2c2cc(CN3CCN(Cc4ccccc4C)CC3)ccc21 | . | ? | . | 16µM* | . | .
SMILES | MCF10A rereplic | DT40 TDP1 no CPT | SW480 rereplic | DT40 TDP1 CPT | Chronic BCR inh | IL-1B inflam inh
O=C(NCC(c1ccco1)N1CCc2ccccc2C1)C(=O)Nc1ccccc1F (stereo unspecified) | ? | -82% | -2% | -55% | ? | -5
CN(C)CCN(C(=O)c1ccccc1Cl)c1nc2c(Cl)cccc2s1 | ? | ? | ? | ? | ? | -69*
O=C(NCC1CCCCC1)C1(CC2CC(c3cccc(Br)c3)=NO2)CCNCC1 (stereo unspecified) | 0% | 16µM* | ? | 16µM* | ? | -21
O=C(NCC1CCCO1)c1ccc(C(=O)NCC2CCCO2)cc1 (stereo unspecified) | -3% | -12% | -13% | 4% | -5% | 15
C=CCNC(=O)c1ccc(-c2nc3ccccc3nc2-c2ccccc2)cc1 | ? | ? | 2% | ? | . | -11
CCn1c(O)c(C=Nc2ccccc2)n(-c2ccccc2)c1=S | 3% | 5.8µM* | 17%[9.22 µM] | 6.5µM* | ? | -5
CN(C)c1ccc(CC(=O)N2CCCC(c3cc(C(=O)Nc4ccccc4)no3)C2)cc1 (stereo unspecified) | . | ? | . | ? | . | 0
CCOC(=O)C1CCN(c2nc(-c3ccccc3)nc3c2oc2ccccc23)CC1 | -2% | ? | 0% | -19% | 11% | 21
CC(=O)Nc1cccc(-c2csc(Nc3ccc(Cl)cn3)n2)c1 | 5% | ? | 20% | 23µM* | ? | -9
CCn1c(SCC(=O)N2CCCCC2)nc2c([nH]c3ccccc32)c1=O | . | -26% | . | 1% | . | 13
Cc1cccc(N(C)C(=O)c2cc3c(=O)oc4ccc(C)cc4c3s2)c1 | . | -25% | . | -2% | . | .
